High-throughput results: PubChem, several laboratories
BoNT-F LC inh = BoNT/F light chain protease inhibitors, primary screen, biochemical, flow cytometry, MLPCN library. Botulinum neurotoxin type F light chain protease (Clostridium botulinum). Multiplex microsphere protease cleavage assay. inhibition, % at 10 µM. 0.22% of 360,000 active; in the data active = inhibition above about 35%, passing the limit was not always enough; inconclusive = no clear call, values can overlap the other calls; also: plate controls were buffer without enzyme for full effect and enzyme alone for no effect
BoNT A protease = BoNT/A light chain protease inhibitors, primary screen, biochemical, flow cytometry, MLPCN library; multiplex microsphere protease substrate cleavage; inhibition, % at 10 µM; 0.17% of 360,000 active; AID 588499, 2011; also: plate controls were buffer without enzyme for full effect and enzyme alone for no effect
SSB-PriA inh = inhibitors of Klebsiella pneumoniae PriA binding to SSB C-terminal tail, primary screen, biochemical, AlphaScreen; PriA–SSB C-terminal tail interaction (Klebsiella pneumoniae); AlphaScreen SSBct-PriA binding, biotinylated peptide; inhibition, % at 33 µM; 0.6% of 430,000 active; in the data active = inhibition mostly above about 37%, no sharp cut-off; inactive = mostly below about 20%;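 also: plate controls were negative control peptide for no effect and reference peptide for full effect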
Anthrax LF prot = Bacillus anthracis LF protease inhibitors, primary screen, biochemical, multiplex microsphere, MLPCN library. multiplex microsphere protease cleavage assay. AID 588501, 2011. Lethal factor (Bacillus anthracis), P15917. inhibition, % at 10 µM. 0.12% of 360,000 active; also: plate controls were buffer without enzyme for full effect and enzyme alone for no effect
MazF activator = activators of E. coli MazEF toxin-antitoxin RNase, primary screen, biochemical, fluorescence, uHTS. Endoribonuclease toxin MazF (Escherichia coli (strain K12)), P0AE70. 0.32% of 350,000 active. activation, % at 20 µM. FAM/BHQ RNA-DNA oligo cleavage fluorescence, 5 h; in the data active = activation above about 50%
Autofluor counter = flagged as autofluorescent in microsphere protease counterscreen | compound autofluorescence counterscreen, microsphere flow cytometry; active compounds read high | fluorescence intensity (no concentration beside the values) | 3.1% of 360,000 active; in the data active = fluorescence intensity above about 16000; inconclusive = no clear call, values can overlap the other calls
Active calls of the source: *; ? = inconclusive; nt = not tested or not shown. Only some compounds are listed: those with a hit (about 3.3% of all), similar ones and a draw of the others. Rule as the data show it, unless noted: active = inhibition above about 30%; inconclusive = no clear call, values can overlap the other calls; inactive = below that.

SMILES | BoNT-F LC inh | BoNT A protease | SSB-PriA inh | Anthrax LF prot | MazF activator | Autofluor counter
COc1cccc(NC(=O)C2CCN(S(=O)(=O)c3ccc4c(c3)OCCO4)CC2)c1 | -3 | 0 | -15 | -8 | 9 | 22969*
Cc1ccccc1-c1nc(C)c(CNC(=O)c2ccc3n[nH]nc3c2)s1 | nt | nt | -1 | nt | nt | nt
N#Cc1nc(-c2cccs2)oc1NCCc1ccccc1 | 0 | -1 | 21 | -8 | 3 | 2093
CC(Oc1ccc2c(c1)OCO2)C(=O)N1CC(n2cc(COc3ccccc3)nn2)C1 (configuration not stated) | nt | nt | -2 | nt | nt | nt
O=C(CCSc1ccccc1)Nc1nccs1 | -2 | ? | -9 | 0 | -3 | 16866*
Cc1ccccc1C(=O)NCCSc1ccccc1 | -17 | 0 | -7 | -1 | 4 | 2093
COc1ccc(C2=NN(C(=O)c3ccco3)[C@H](c3ccc4nccnc4c3)C2)cc1 | nt | nt | 6 | nt | nt | nt
CSCCn1c(=NC(=O)c2ccnn2C)sc2cc3c(cc21)OCO3 | nt | nt | -6 | nt | nt | nt
OC(COCc1ccccc1)Cn1cnc2ccccc21 (configuration not stated) | -1 | ? | 0 | 0 | 0 | 16259*
COc1cc([C@H]2[C@@H]3CCCC[C@]3(O)CCN2CC(=O)Nc2ccc(C)cc2)ccc1O | -4 | 1 | 3 | -5 | -1 | 22835*
O=C(CSc1ccc(-n2cccn2)nn1)NCc1ccc2c(c1)OCO2 | nt | nt | -3 | nt | nt | nt
O=C(Nc1ccc(-c2nc3ccccc3o2)cc1)C1CCCO1 (configuration not stated) | 3 | 2 | -3 | 1 | -1 | 19183*
CN1C(=O)CCc2cc(NC(=O)CCC3CCCC3)ccc21 | nt | nt | -5 | nt | nt | nt
CC(C)(C)C(=O)COC(=O)CCc1nc2ccccc2[nH]c1=O | -8 | 0 | -2 | 2 | 7 | 3642
COc1ccc(C(C)NC(=O)Cn2cc(C#N)c3ccccc32)cc1 (configuration not stated) | nt | nt | -12 | nt | nt | nt
O=C(CSc1ccc(NC(=O)C2CC2)nn1)NC[C@H]1CCCO1 | nt | nt | -14 | nt | nt | nt
O=c1oc2ccccc2c(N2CCC(c3ccccc3)CC2)c1[N+](=O)[O-] | -8 | 0 | -10 | -2 | 5 | 2169
CC1CN(CCOc2ccc(F)cc2)CC(C)O1 (configuration not stated) | 36* | 0 | -11 | 2 | 0 | 3427
COc1ccc(OCC(O)CNC(=O)c2ccc(Br)cc2)cc1 (configuration not stated) | 6 | 3 | -5 | -6 | 5 | 21623*
COCc1nc(-c2ccccn2)n[nH]1 | nt | nt | 68* | nt | nt | nt
Cc1cc2nc(-c3cccnc3SCC(=O)NCc3ccco3)[nH]c2cc1C | 2 | 3 | -11 | 2 | -5 | 22154*
CC(=O)N1CCN(c2ccc(NC(=O)c3ccc4c(c3)OCCO4)cc2)CC1 | -8 | 2 | -5 | -5 | 8 | 8819
Cc1ccc(C)c(N2CCN(S(=O)(=O)c3ccsc3C(=O)NCCc3ccccc3)CC2)c1 | nt | nt | -14 | nt | nt | nt
O=C(CSc1nnc(-c2ccccc2)n1-c1ccccc1)c1cccs1 | -6 | ? | -12 | -1 | 1 | 21163*
Cc1ccc(-c2csc(NN=Cc3ccco3)n2)cc1 | nt | nt | 28 | nt | nt | nt
SMILES | BoNT-F LC inh | BoNT A protease | SSB-PriA inh | Anthrax LF prot | MazF activator | Autofluor counter
COc1ccc(CN2C(=O)CC(=O)NC2=O)cc1 | 1 | ? | -19 | -3 | -3 | 21705*
COc1ccccc1NC(=O)Cn1nc(C(F)(F)F)c2c1CCCC2 | -3 | -2 | -26 | 2 | -3 | 25001*
CCSc1nnc(NC(=O)c2cccnc2)s1 | 13 | 10 | -9 | -5 | -15 | 19138*
Cc1ccc(-c2cc(NC(=O)CSc3n[nH]c(N)n3)n(-c3ccccc3)n2)cc1 | 4 | 0 | 6 | -4 | -4 | 4856
O=C(NCc1cccs1)c1ccc(Cl)s1 | -4 | -2 | -12 | -1 | 5 | 24555*
Cc1cccc(OCCC(=O)NCC(c2ccccc2)N(C)C)c1 (configuration not stated) | 1 | -2 | -16 | -1 | 9 | 25146*
Fc1ccc(C(c2nnnn2C2CCCCC2)N2CCCC2)cc1 (configuration not stated) | 4 | 0 | -9 | 2 | 4 | 2392
CCc1ccc(NC(=O)CSc2nc3cc(C(=O)OC)ccc3c(=O)n2Cc2ccco2)cc1 | 0 | 1 | -16 | -4 | 21 | 6295
O=C(Nc1c[nH]c(=O)[nH]c1=O)c1ccc2c(c1)C(=O)N(c1cccc([N+](=O)[O-])c1)C2=O | 4 | 0 | -10 | -4 | 7 | 5147
Cc1nc(C(=O)NC2CCC(Oc3ncc(F)cn3)CC2)cs1 (configuration not stated) | nt | nt | 0 | nt | nt | nt
O=C(COc1ccc2ccccc2c1)N1c2ccccc2Sc2ccccc21 | -6 | -7 | -2 | 1 | -5 | 22677*
Clc1ccc(-c2ccc(-c3nn4c(-c5ccco5)nnc4s3)o2)cc1 | 6 | 3 | 5 | 1 | -19 | 7729
NC(=Nc1nc2ccccc2o1)NC(=O)c1cccc(Cl)c1 | nt | nt | 0 | nt | nt | nt
CCOc1ccc(NC(=O)CSc2nc3ccccc3c(=O)n2CCNC(C)=O)cc1 | 2 | 2 | 13 | -1 | 5 | 20012*
O=C(Nc1nc(-c2ccccn2)cs1)c1c[n+]2cccnc2[nH]1 | nt | nt | 99* | nt | nt | nt
COc1ccccc1-c1cc(=O)c2cc(Cl)ccc2o1 | nt | nt | -5 | nt | nt | nt
CN(C)S(=O)(=O)c1ccc(C(=O)NNc2nc3c(F)cccc3s2)cc1 | nt | nt | 24 | nt | nt | nt
CC(C)Cc1nnc(NS(=O)(=O)Cc2ccccc2)s1 | 8 | 7 | -5 | 2 | 2 | 21019*
O=C(NCCn1ccc(-c2ccccn2)n1)c1ccncc1 | nt | nt | -8 | nt | nt | nt
O=C(Nc1ccc(F)c(C(F)(F)F)c1)c1cccn(Cc2cccc(Cl)c2)c1=O | nt | nt | 1 | nt | nt | nt
Cc1cc(C)c2c(C)c(C(=O)NCc3ccncc3)oc2c1 | -11 | -1 | 8 | -5 | 5 | 10450
Cc1cc(/C=C2/SC(=S)N(c3cccc(Cl)c3)C2=O)c(C)n1-c1cccnc1 | 74* | 60* | 30 | 51* | -62 | 8722
Cc1ccc(C(=O)OCn2ncc(Cl)c(Cl)c2=O)cc1 | -5 | -2 | -5 | -2 | 3 | 17159*
C/C=C/Cn1c(=O)c2c(nc3n2C(C)C(C)=NN3CC(=O)OCC)n(C)c1=O (configuration not stated) | nt | nt | -6 | nt | nt | nt
CC(C)c1nnc(C2CCN(CC(=O)Nc3ccc4c(c3)OCO4)CC2)o1 | nt | nt | -12 | nt | nt | nt
